# Results as given in ChEMBL document CHEMBL4513216, “Probing the Open Global Health Chemical Diversity Library for Multistage-Active Starting Points for Next-Generation Antimalarials” (ACS Infect Dis, 2020).
# Screen size: about 65,000 compounds; about 2,100 (3.2%) showed an effect of 50% or more. The median lay at about -52%. The full list was thinned out, with strong results kept by preference.
# System: Plasmodium falciparum
# Experiment: Screen against P. falciparum Asexual Blood Stage (ABS), at 5uM
# Type: functional, Dd2
# Settings: tested at 5 uM
row,Structure (SMILES),INHIBITION [%]
1,CN[C@@H]1CCC[C@@H](Oc2ccccc2Oc2ccc(C)cc2)[C@@H]1O,90.3
2,O=C(Cc1ccncc1)N1C[C@@H]2CC[C@H]1CN(Cc1cccnc1)C2,10.9
3,O=C(CC1CC1)N1C[C@H]2CCN[C@H]2C1,-62.6
4,CCOc1ccc2ccccc2c1CNCC1CCNCC1,91.6
5,Cc1ccc(N2CCO[C@H]3CN(Cc4cccnc4)C[C@H]32)nn1,-18.3
6,Cc1cccc(OCC(=O)N2CCN(C3CCOC3=O)CC2)c1C (stereo not drawn),-13.7
7,COc1ccccc1CCN1CCCC(CN(C)Cc2ccc(C)o2)C1 (stereo not drawn),87.8
8,Cc1cccc(CN2C(=O)C[C@@H]3[C@@H]2CCN3Cc2ccsc2)n1,-13
9,O=c1[nH]cnc2[nH]c(N3CCNCC3)nc12,-168
10,Cc1nc(CN2CCO[C@H]3CN(C(=O)Cc4cccs4)C[C@H]32)cs1,-65.8
11,Cc1c(C2N3CC4(C)CN2CC(C)(C3)C4=O)[nH]c(=O)[nH]c1=O (stereo not drawn),-53.4
12,O=C(NC1CC1)[C@H]1CN(Cc2ccccc2)C[C@@H]1C(=O)c1ccccc1,-154
13,COc1cccc([C@@H]2CCN(Cc3ccc4ccccc4n3)C[C@H]2O)c1,-17.2
14,Cc1cc(CN2CC[C@H]3C[C@@H](c4nccs4)O[C@@H]3C2)no1,-79.5
15,Cn1ccnc1C(O)(CCNCc1ccc(Cl)o1)C(F)(F)F (stereo not drawn),71.1
16,CCN1CCN(c2ccc(NC(=O)CC(C)C)c(C)c2)CC1,-6.8
17,Cn1cc(N2CCC3(CCN(Cc4cccnc4)C3)C2=O)cn1 (stereo not drawn),-35.8
18,CN(C)[C@@H]1CN(C(=O)COc2cccc(F)c2)C[C@H]1O,-21.2
19,Cc1cccc(NC(=O)c2cccc(OCc3nnnn3C)c2)n1,80.7
20,CC(=O)N1CCOCC2(CN(Cc3ccccn3)CCO2)C1 (stereo not drawn),-107
21,CC(C)(C)n1cc(C2=CCN(CCc3ccccn3)CC2)cn1,45.2
22,Fc1cccc(CN2CCOCC3(CCN(C4CCOCC4)C3)C2)c1 (stereo not drawn),78.2
23,Cc1ccccc1OCC(=O)N1CCN(C2CCOC2=O)CC1 (stereo not drawn),-28.3
24,NC(=O)CC1CC2(CCNCC2)c2cc(F)ccc21 (stereo not drawn),-82.7
25,CC(C)C[C@H](N)COc1cccc(F)c1Oc1ccccc1,70.9
26,Cc1ccc2[nH]c([C@H]3CCN(CC4CCCCC4)C3)nc2c1,74.7
27,COc1ccc(CCN)cc1-c1ccc(C(N)=O)cc1,10.7
28,COC(=O)c1ccc(C2SCC(=O)Nc3ccsc32)cc1 (stereo not drawn),-80.9
